The first experiment addresses ARF4. Briefly: pooled miR-30 sensor sort-seq; sequence = guide strand. To be noted: shRNA.
On to TTTATCAAACATGTCCTTGGTT, for which the sensor-assay potency score (higher = more potent) worked out at 0.237.
As for TAATTCTATCTTGACCACCAAC, the sensor-assay potency score (higher = more potent) was -1.26.
Same read-out and setting: with AATTTTATCAAACATGTCCTTG the figure was -0.486; with TTCTGTTACGAAGAGACTGAAG, -1.25; with AATTTTGTTGTAACAAGCCTAG, -0.535.

For a further experiment, the target named is ARHGAP18. The description is as above. The following applies: shRNA.
With TTTCTTTTGATTCTCTCTGTTG, the sensor-assay potency score (higher = more potent) was -0.646.
Turning to TTCTCCATAACTTTGATGGTGG, the sensor-assay potency score (higher = more potent) is -0.384.
Same read-out and setting: in the case of TTGGTTTACAATAAACTTGGGA it was 0.294; in that of TTCTCCTTTCTTGAGAGTCTGG, -0.587.
Same read-out and setting: with TTTGACAACAACCACCTCTTGA the figure was 0.34; with TTCTATCCAATAGTCTTCCATA, -1.16; with ATTTGTACTCTTATCTTGCTTT, 0.153.
Same read-out and setting: with TTATTTACACTCTTGACTCAGC the figure was -0.0105; with TTGCACTCGAATCACTCCCTGA, -0.442; with TTTGCTTCTAGTTCTTGGCAAA, -1.24.
TAAAAACACAATGCTTTCCTGT: the sensor-assay potency score (higher = more potent) was 0.106.
Consider TTTATTTACACTCTTGACTCAG, for which the sensor-assay potency score (higher = more potent) was determined as 0.18.

The next experiment addresses ARHGAP21. The description is as above. To be noted: shRNA.
Regarding TAGACTTCCACTATCTGACTTG, the sensor-assay potency score (higher = more potent) is 0.173.
TTATTTTTTGAGACCTCGCAGG came in with a sensor-assay potency score (higher = more potent) of -0.693.
Regarding TAAACTATCTAATCTTTCTTGT, the sensor-assay potency score (higher = more potent) turned out to be 0.258.
The same measure, in the same setting: in the case of TTGTTGAGTCACTAGTAGCTGA it was -0.152; in that of TAAATCTGAAGTACCAGCGTTT, 0.202; in that of TTTCATTGCAAACACACACTGC, -0.187.
The same measure, in the same setting: with TTTAGTATCATTGTGACACTGT the figure was 0.875.
On the same count and under the same terms, with TTAAACTATCTAATCTTTCTTG the figure was 0.206; with TAAACTGCGACACAGATCCCAC, -0.61; with TTGTATATCAATATCAGCCATT, -0.872.
For TATCTGACTTGAATCTAGCTGA, the sensor-assay potency score (higher = more potent) was 0.41.
On to TTCTATTGGATAACAAATCTAC, for which the sensor-assay potency score (higher = more potent) was -0.588.

Another experiment deals with ARHGAP30. The description is as above. The following applies: shRNA.
Sequence TTGTGTCGGAGACAAGTTCAGG came in with a sensor-assay potency score (higher = more potent) of -1.32.
Same read-out and setting: with TGAATCTTGCTACACATTGCAC the figure was -1.12; with TAGGTCATCATAGGCACTCAGG, -1.26; with TTGACCTTCACTAGAGTGGGAC, -0.00464.
TCTTGCTACACATTGCACTGGG yielded a sensor-assay potency score (higher = more potent) of 0.852.
Same read-out and setting: with TTGTTGGATTTATCCTCCCTGT the figure was -0.894.
TTAATCTGGATTTAAAAGGGAC had a sensor-assay potency score (higher = more potent) of -0.482.
Still for that read-out and setting: with TTATTCTGAGACATTGACCTTC the figure was 0.266; with TGCACAGCTCTTTAGCACCTGG, -0.978; with TAGAGTTGGGCACTACAGCTGC, -0.34.
On to TTTGGCACAGTCAACCTCCAGG, for which the sensor-assay potency score (higher = more potent) is -0.36.

The values are drawn from the OligoGym collection.
Note: reference of the scale not given here.
